ASM inhibitor = inhibitors of human secretory acid sphingomyelinase; placental ASM, HMU-PC fluorogenic substrate, 60 min; actives 0.006% (n = 340,000); P17405; Potency, µM (doses to about 57.5 µM), actives largely listed as inhibitors
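Human placenta-derived ASM enzyme was preincubated with compound for 10 minutes at room temperature, then given fluorogenic substrate HMU-PC0 (9 uM final) for 60 minutes at 37 °C; a pH 10 stop preceded fluorescence reading at Ex 386/Em 447 nm.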
hERG WT inh = blocks the wildtype human KCNH2 potassium channel | U2OS, BacMam KCNH2, thallium flux FluxOr; active compounds read low | actives 0.37% (n = 340,000) | activity change, % at 1.84 µM | Q12809;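 active = maximum activity change below -70%; inconclusive = maximum activity change between -70% and -50%; inactive = maximum activity change above -50%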
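U2OS cells were transduced with wild-type KCNH2 virus (2.03 x 10^8 / mL) for 4 h at room temperature, then cultured overnight at 37 C. Thallium flux was read with FluxOr dye. Rate constants were normalized to DMSO controls.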
mIDH1 inhibitor = human IDH1 R132H inhibition; actives 0.093% (n = 390,000); AID 602179; Potency, µM (highest dose often 76.6 µM), hits mostly inhibitors; O75874; IDH1-R132H enzyme, NADPH consumption, diaphorase/resazurin fluorescence; note: nearly all actives have a fitted effect of over 65% in size
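IDH1-R132H (0.5 ug/mL) preincubated 30 min with compound, then NADPH (0.016 mM) and alpha-KG (2 mM) added; 80 min at RT, pH 7.5. Remaining NADPH coupled via diaphorase/resazurin to fluorescence (540/590 nm); concentration-response curves normalized to no-enzyme control.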
Apoferritin bind = candidate novel general anesthetic via apoferritin binding; AID 485281; apoferritin/1-aminoanthracene competitive binding, fluorescence; Potency, µM (series often up to 77.5 µM), most hits filed as inhibitors; actives 0.074% (n = 350,000); note: nearly all actives have a fitted effect of over 20% in size
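Horse-spleen apoferritin (10 uM) in 50% saturated 1-aminoanthracene in PBS was incubated 10 min at room temperature with compound. Fluorescence (ex 380, em 535 nm) was normalized to free and bound 1-AMA, with concentration-response fitted by a four-parameter Hill equation.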
KCNH2 3.1 block = KCNH2 3.1 (human) potassium channel inhibition | U2OS KCNH2 3.1, thallium flux FluxOr; active compounds read low | AID 720553 | activity change, % (tested at about 1.8 µM) | actives 0.95% (n = 340,000);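 active = maximum activity change below -70%; inconclusive = maximum activity change from -70% to -50%; inactive = maximum activity change above -50%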;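 note: thallium influx rate constant from kinetic fluorescence after stimulation buffer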
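Measured as rate of thallium-driven FluxOr signal in transduced U2OS cells carrying the 3.1 channel, read kinetically for 2 min upon stimulation; values are rate constants scaled to DMSO control wells.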
Large screens that a line does not name were inactive. Rows were chosen to be rich in hits. Some 1.2% of all compounds tested hit in one or more screens of this group. Unless noted, calls come from the whole dose curve; as a rule, active = well fitted inhibition curve with a large enough effect; inconclusive = small, poorly fitted or top-dose-only effect; inactive = no such curve, though single readings can be large or run the other way.

CC1(C)Cc2c(sc3c2c(N)nc(=S)n3Cc2ccc(Br)cc2)CO1	hERG WT inh inconclusive, KCNH2 3.1 block -104
CC(C)(C)c1ccc(C(=O)NCCCN2CCN(CCCNC(=O)c3ccc(C(C)(C)C)cc3)CC2)cc1	KCNH2 3.1 block -114
O=C(CCCn1c(=O)c2cccn2c2ccccc21)NCc1ccccc1Br	none (no result: ASM inhibitor, hERG WT inh, KCNH2 3.1 block)
C=CCn1c2ccccc2c(=O)c2cc(C#Cc3cc(OC)cc(OC)c3)ccc21	KCNH2 3.1 block -97 (no result: Apoferritin bind)
COc1ccc(CNC(=O)CS(=O)(=O)c2cccc3nsnc23)cc1	none (no result: ASM inhibitor, hERG WT inh, KCNH2 3.1 block)
CC1(C)CC(O)CC(C)(C)N1CC(O)COCc1ccccc1 (centres undefined)	KCNH2 3.1 block -81
CCc1cc2c3c(c(=O)oc2cc1OCC(=O)OC)CCCC3	Apoferritin bind inconclusive, KCNH2 3.1 block -100
CCOc1ccccc1NC(=O)Cn1c(=O)n(Cc2ccco2)c(=O)c2ccc(C(=O)NC3CCCC3)cc21	none (no result: ASM inhibitor, hERG WT inh, KCNH2 3.1 block)
CCOc1ccccc1C(=O)N1CC(=O)Nc2ccc(Cl)cc2C1c1ccccc1 (centres undefined)	none (no result: ASM inhibitor, hERG WT inh, KCNH2 3.1 block)
COc1ccc(CCNC(=O)/C=C/c2ccc(C)cc2)cc1OC	KCNH2 3.1 block -89
COc1ccc(CCNC(=O)c2c(Cl)ccc(Cl)c2OC)cc1OC	KCNH2 3.1 block -96
O=C(CSc1nnc2[nH]c(=O)cc(-c3ccccc3)n12)Nc1cc(C(F)(F)F)ccc1Cl	none (no result: ASM inhibitor, hERG WT inh, KCNH2 3.1 block)
CC1CCN(C(=O)c2cccc(NC(=O)c3nsc4ccccc34)c2)CC1	none (no result: ASM inhibitor, hERG WT inh, KCNH2 3.1 block)
Cc1cc(N2CCN(c3nc(-c4ccc([N+](=O)[O-])cc4)cs3)CC2)c2ccccc2n1	hERG WT inh -122, KCNH2 3.1 block -124
O=C(NC1CCCCC1)c1cccc2c1C(=O)c1ccc(-c3ccc(OC(F)(F)F)cc3)cc1S2(=O)=O	KCNH2 3.1 block -129 (no result: Apoferritin bind)
N#CC(C#N)=C1C=C2C=C(N3CCCCC3)CCC2CC1 (centres undefined)	hERG WT inh inconclusive, KCNH2 3.1 block -89
COc1cccc(CN2CC34CCC(CC3S2(=O)=O)O4)c1 (centres undefined)	none (no result: ASM inhibitor, hERG WT inh, mIDH1 inhibitor, KCNH2 3.1 block)
CCc1nn2c(=O)cc(COC(=O)C3CCCCC3)nc2s1	Apoferritin bind inconclusive (no result: ASM inhibitor, hERG WT inh, KCNH2 3.1 block)
COc1ccc(/C=C/C(=O)NCCCN2CCCC2)cc1	none
CC(=O)Nc1ccc(/C=N/NC(=O)c2cc3cc(C)ccc3nc2C)cc1	none
COc1ccc(C)cc1N(C(=O)COc1ccccc1)c1nc2ccccc2s1	ASM inhibitor inconclusive, hERG WT inh inconclusive, KCNH2 3.1 block -74
CCOC(=O)C1(CCCc2ccccc2)CCN(Cc2cn(CC)nc2C)CC1	KCNH2 3.1 block -93
COc1cc(/C=N/N(CCO)C2=NS(=O)(=O)c3ccccc32)cc(OC)c1OC	none
Cc1cc(-c2ccc([N+](=O)[O-])cc2)nc2ccccc12	Apoferritin bind inconclusive
CCCCNc1c(-c2ccc(SC3CCCCC3)c(OC)c2)nc2ccc(Cl)cn12	KCNH2 3.1 block -97 (no result: Apoferritin bind)
COc1ccccc1NC(=O)CC1Sc2ccc(C(F)(F)F)cc2NC1=O (centres undefined)	none (no result: ASM inhibitor, hERG WT inh, KCNH2 3.1 block)
Cc1ccc(/C=C/C(=O)NCCCN2CCN(CCCNC(=O)/C=C/c3ccc(C)cc3)CC2)cc1	hERG WT inh -119, KCNH2 3.1 block -122
CC(=O)OC[C@H]1O[C@@H](O/N=C(\C)CCN2CCc3nc(-c4ccccc4)c(-c4ccccc4)cc3C2)[C@H](OC(C)=O)[C@@H](OC(C)=O)[C@H]1OC(C)=O	none (no result: ASM inhibitor, hERG WT inh, mIDH1 inhibitor, KCNH2 3.1 block)
Cc1ccc(C)c(NC(=O)CSc2nc3nc(-c4cccs4)cc(C(F)(F)F)c3c(=O)[nH]2)c1	none
CCc1ccc(-n2c(=O)c3c4c(sc3n(CC(=O)NC(C)CC)c2=O)CCCC4)cc1 (centres undefined)	none (no result: ASM inhibitor, hERG WT inh, KCNH2 3.1 block)
Cc1ccccc1-n1nc(C)c2c(C(=O)NN)cc(-c3ccncc3)nc21	mIDH1 inhibitor inconclusive
CC(C)C[C@H]1CN([C@@H](CC(C)C)CN2CCC[C@@H]2CN2C(=O)C(=O)NC[C@@H]2Cc2ccccc2)C(=O)C(=O)N1CC1CCCCC1	mIDH1 inhibitor inconclusive (no result: Apoferritin bind)
COc1cnn(-c2cccc(Cl)c2)c(=O)c1Cl	KCNH2 3.1 block -100 (no result: Apoferritin bind)
CCCCNc1c(-c2ccc(SC(C)CC)c(OC)c2)nc2ccc(Cl)cn12 (centres undefined)	hERG WT inh -238 (no result: Apoferritin bind)
C=CCNC(=O)c1ccc(N(Cc2ccc(Cl)cc2)S(C)(=O)=O)cc1	none
CCN(CC)C1=CC2=CC(=C(C#N)C#N)CCC2CC1 (centres undefined)	KCNH2 3.1 block -97

High-throughput results from PubChem.
